# According to PubChem BioAssay AID2391 (Southern Research Specialized Biocontainment Screening …, 2010):
# In all, about 310,000 compounds went through this assay and about 410 (0.13%) were called active. About 2% were inconclusive and are not listed. The list is a sample of the results. Entries with a potency or affinity are not part of this list. Values without a mark were called inactive. The rule behind the calls is not given here.
# Experiment: inhibition of RSV-induced cytopathic effect – HEp-2 cells, primary 10 µM value included (AID 2391)
# Conditions: at 10 µM, active compounds read high
row,SMILES,CPE inhibition [%]
1,CCOc1ccc(-c2nnc3ccc(SCC(=O)N4CCCCC4)nn23)cc1,1.74
2,CCOc1ccc(CNC(=O)CCCn2nc(C)c3c(C)n(-c4ccc(C)cc4)nc3c2=O)cc1,12.6
3,COc1cccc(C(=O)NC(=S)Nc2ccc(Cl)c(C(=O)O)c2)c1,1.26
4,Cc1cccc(Nc2c([N+](=O)[O-])cc(C(=O)N3CC(=O)Nc4ccccc43)cc2[N+](=O)[O-])c1,3.38
5,Cc1ccc(Nc2c([N+](=O)[O-])cc(C(=O)N3CC(=O)Nc4ccccc43)cc2[N+](=O)[O-])c(C)c1,-0.4
6,CCOc1cc(/C=C/c2nc3cc(C)c(C)cc3s2)ccc1OCC(=O)N1CCOCC1,15.4
7,Cn1cc(CN2CCCC(CO)(Cc3ccccc3)C2)cn1 (configuration not stated),-1.49
8,Cc1nn(C)c(Cl)c1CN1CCCC(CO)(Cc2cccc(Cl)c2)C1 (configuration not stated),68.4
9,Cc1nn(C)c(Cl)c1CN1CCCC(CO)(Cc2ccccc2)C1 (configuration not stated),62.6
10,CCN1CCCC(CO)(Cc2ccccc2)C1 (configuration not stated),-0.72
11,O=C(COC(=O)c1ccc(F)cc1F)Nc1cccnc1Cl,1.68
12,CSc1nc(N)c(NC(=O)c2ccc(Br)o2)c(=O)[nH]1,0.99
13,CCOC(=O)c1c(C)[nH]c(C(=O)NCc2ccccn2)c1C,-0.66
14,COc1ccc(NC(=S)NCCc2c(C)[nH]c3ccc(OC)cc23)cc1,1.21
15,COc1ccc(NC(=O)CCn2c(=O)c3cccn3c3ccccc32)cc1,3.29
16,COc1ccc(NC(=O)CCn2c(=O)c3cccn3c3ccccc32)c(OC)c1,8.66
17,C=CCCCCCCCCC(=O)NN,1.7
18,CCc1nnc(NC(=O)Cc2c[nH]c3ccccc23)s1,2.52
19,Cc1cnc(NC(=O)Cc2c[nH]c3ccccc23)s1,3.89
20,NC(=O)[C@H]1CC2(CC(c3cccc(NC(=O)COc4ccc(Cl)cc4)c3)=NO2)CN1C(=O)c1ccc(Cl)cc1 (some centres not stated),-1.09
21,C/C=C(/C)C(=O)Nc1cccc(C2=NOC3(C2)C[C@@H](C(N)=O)N(C(=O)c2ccc(OC)cc2)C3)c1 (some centres not stated),0.8
22,NC(=O)[C@@H]1CC2(CC(c3cccc(NC(=O)COc4ccc(Cl)cc4)c3)=NO2)CN1C(=O)c1ccccc1 (some centres not stated),15.3

row,SMILES,CPE inhibition [%]
1,C=C(C)C(=O)Nc1cccc(C2=NOC3(C2)C[C@H](C(N)=O)N(C(=O)c2ccccc2)C3)c1 (some centres not stated),1.43
2,C=CCn1c(-c2cccn(Cc3ccc(Cl)cc3Cl)c2=O)n[nH]c1=S,8.02
3,CCCN1CCOC(CC(=O)Nc2ccc([N+](=O)[O-])cc2)C1=O (configuration not stated),-1
4,CCOC(=O)C1CCN(C(=O)c2cccc(S(=O)(=O)N3c4ccccc4CC3C)c2)CC1 (configuration not stated),0.5
5,O=C(c1cccc(S(=O)(=O)N2CCCC2)c1)N1CCN(c2ncccn2)CC1,1.05
6,CC1CN(C(=O)c2cccc(S(=O)(=O)Nc3ccc(Cl)cc3)c2)CC(C)O1 (configuration not stated),4.6
7,CCC(OC(=O)c1ccco1)C(=O)NCc1ccc(OC)cc1 (configuration not stated),1.29
8,O=C(O)/C(=C\c1cccc(F)c1)c1ccc(S(=O)(=O)N2CCCCC2)s1,3.11
9,COc1ccc2nc(/C=N/NC(=O)[C@H](CCSC)NC(=O)OC(C)(C)C)ccc2c1,18.6
10,Cc1ccc2cc(/C=N/NC(=O)[C@H](C)NC(=O)OC(C)(C)C)c(Cl)nc2c1,2.96
11,CCC(C)[C@H](NC(=O)OC(C)(C)C)C(=O)N/N=C/c1cccc2nccnc12 (some centres not stated),0.75
12,COc1ccc2nc(/C=N/NC(=O)CCCCCNC(=O)OC(C)(C)C)ccc2c1,6.33
13,C(=C/c1ccnc2nc(SC/C=C/c3ccccc3)nn12)/c1ccccc1,2.09
14,Cc1cccc(CCNC(=O)c2nnc(Cc3ccc(Cl)cc3)o2)c1,2.96
15,CNc1cc(C(F)(F)F)nc(-c2ccccn2)n1,-0.28
16,COc1cc(OC)cc(C(=O)Nc2cccc3c2CCCC3)c1,-0.47
17,C=CCn1c(=O)c2c3c(sc2n2c(Nc4ccccc4)nnc12)CCCC3,13.3
18,O=C1OC(CCl)CN1Cc1ccc([N+](=O)[O-])cc1 (configuration not stated),0.81
19,Cc1ccc(C)c(NC(=O)CN(C)C(=O)c2ccc(S(=O)(=O)N3CCCCCC3)cc2)c1,0.63
20,O=C(N=Nc1c(O)[nH]c2ccc([N+](=O)[O-])cc12)c1ccccc1Cl,3.59
21,O=C(O)c1ccccc1N=Nc1c(O)[nH]c2ccc([N+](=O)[O-])cc12,1.41
22,O=C(CNC(=O)c1ccc(Br)cc1)N=Nc1c(O)[nH]c2ccc([N+](=O)[O-])cc12,6.52

row,SMILES,CPE inhibition [%]
1,Cc1ccccc1NCC(=O)N=Nc1c(O)[nH]c2ccc([N+](=O)[O-])cc12,0.48
2,Cc1ccc(NCC(=O)N=Nc2c(O)[nH]c3ccc([N+](=O)[O-])cc23)cc1,2.27
3,O=C(CNC(=O)c1ccco1)N=Nc1c(O)[nH]c2ccc(Br)cc12,7.48
4,Clc1cnc(N/N=C/c2ccco2)c(Cl)c1,5.1
5,O=C(CC1C(=O)NCCN1Cc1ccoc1)NCc1cccc(OC(F)(F)F)c1 (configuration not stated),-0.85
6,CC(Sc1nnc(CNC(=O)c2ccco2)n1C)C(=O)Nc1nccs1 (configuration not stated),-0.02
7,CCN(CC(=O)NCc1ccc(F)cc1)C(=O)COc1ccc2ccccc2c1,1.64
8,COC(=O)CSc1nnc(CNC(=O)c2ccccc2F)n1-c1ccc(F)cc1,1.47
9,CSc1ccc(NC(=O)N2CCC(C(=O)c3ccc(F)cc3)CC2)cc1,8.24
10,COc1ccc(S(=O)(=O)N2CCN(C(=O)c3ccc4ccccc4n3)CC2)cc1,3.49
11,Cc1cc(C)c(NC(=O)CSc2nnc(CNC(=O)c3ccco3)o2)c(C)c1,-0.65
12,COc1ccccc1-c1oc2ccccc2c1C#CCCO,3.39
13,Cc1cccc(-c2oc3ccccc3c2C#CCCCCO)c1,3.25
14,COc1cc(C2NC(C(=O)O)Cc3c2[nH]c2ccccc32)cc(OC)c1OC (configuration not stated),5.99
15,CCC(=O)Nc1nnc(SCC(=O)c2ccc3c(c2)Cc2ccccc2-3)s1,42.4
16,CC(=O)Nc1nnc(SCC(=O)c2ccc(F)cc2)s1,1.4
17,Cc1c(NC(=S)Nc2ccc(Cl)cc2)c(=O)n(-c2ccccc2)n1C,2.83
18,Cc1c(Cl)cccc1NC(=S)NCCN1CCOCC1,1.32
19,COc1ccc(C(=O)COc2ccc3c(C)cc(=O)oc3c2)cc1,1.42
20,COc1ccc(-c2nnc3c4ccccc4c(C)nn23)cc1S(=O)(=O)N1CCN(CCO)CC1,-0.91
21,Cc1ccc(-c2nnc3c4ccccc4c(C)nn23)cc1S(=O)(=O)N1CCN(CCO)CC1,8.23
22,Cc1nn2c(-c3ccc(S(=O)(=O)N4CCN(C)CC4)o3)nnc2c2ccccc12,-1.89

row,SMILES,CPE inhibition [%]
1,Cc1ccc(-c2nnc3c4ccccc4c(C)nn23)cc1S(=O)(=O)N1CCN(C)CC1,0.37
2,Cc1cc(NC(=O)CCC(=O)N(Cc2ccco2)C2(C(=O)NC3CCCC3)CCCCC2C)no1 (configuration not stated),2.17
3,O=C(c1ccc(F)cc1)N1C2CCC1CC(O)(c1ccc(F)cc1)C2 (configuration not stated),0.65
4,COc1ccc(S(=O)(=O)N2CCCCC2)cc1C(=O)N1CCCCCC1,1.11
5,CC1Cc2ccccc2N1C(=O)COC(=O)c1ccc(Br)o1 (configuration not stated),-0.89
6,Cc1ccc(NC(=S)N2CCC(O)CC2)c(C)c1,3.11
7,Cc1cccc(C)c1NC(=O)CN(C)CC(=O)c1c(N)n(Cc2ccccc2)c(=O)n(C)c1=O,0.19
8,Cc1c(NC(=O)COC(=O)c2cc(-c3cccc4ccccc34)nc3ccccc23)c(=O)n(-c2ccccc2)n1C,1.88
9,Cc1ccc2nc(C)cc(C(=O)OCC(=O)Nc3c(C)n(C)n(-c4ccccc4)c3=O)c2c1,2.74
10,COc1ccc(/C=N/NC(=O)Cc2ccc(Cl)cc2)cc1OC,1.07
11,CN(C)c1ccc(NC2=C(Cl)C(=O)c3ccccc3C2=O)cc1,-2.87
12,COc1ccc(NC2=C(NC(C)=O)C(=O)c3ccccc3C2=O)cc1,-0.06
13,CCC1=NN2C(=N)/C(=C\c3cccn3-c3ccc(C)cc3C)C(=O)N=C2S1,16.1
14,CCC1=NN2C(=N)/C(=C\c3cccn3-c3ccc(C)c(C)c3)C(=O)N=C2S1,15.3
15,c1ccc(-n2cc(CN3CCCC3)c(-c3ccc4c(c3)OCO4)n2)cc1,5.52
16,Cc1ccc(NC(=O)c2sc(N)nc2-c2ccc([N+](=O)[O-])cc2)cc1C,-0.73
17,Cc1ccccc1C(=O)NC(C)C(c1cccs1)N1CCOCC1 (configuration not stated),-0.28
18,Cc1nn(-c2ccc(F)cc2)c2nc(N)c(C#N)c(-c3ccc(O)c(O)c3)c12,0.04
19,Cc1nn(-c2ccccc2)c2nc(N)c(C#N)c(-c3ccc(O)c(O)c3)c12,39.2
20,Cc1ccc(C)c2c1cc(C)c1nnc(SCC(=O)NCc3ccc4c(c3)OCO4)n12,2.14
21,CCOC(=O)/C(C#N)=C/c1c(N2CCN(c3ccc(OC)cc3)CC2)nc2c(C)cccn2c1=O,7.79
